Measured values reported in PubChem BioAssay.
Active and inactive are the calls of the source.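 The calls were made as follows, unless noted: active = visually confirmed hit in the image check and inhibition above 20%; inconclusive = visually confirmed hit but inhibition not above 20%; inactive = no visual hit in the image check.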

What was measured:
[1] = inhibitors of TNFa-induced NFkB p65 translocation, primary screen, imaging, HUVEC, MLSMR starter and 10KST1 sets (AID 438;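 active = inhibition above 20% together with a positive visual image hit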;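 also: compound added about 3h40 before a 20 min TNFalpha stimulation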;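 as to inhibition: signal is the nuclear over cytoplasmic p65 intensity ratio per well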); conditions: HUVEC TNFa-induced p65 nuclear translocation; cell count: measured here: nuclei count (cytotoxicity indicator), at 2.08 µM; inhibition: at 2 µM, stronger effect = higher value, 0% TNFa-plus-vehicle, 100% no-TNFa wells
[2] = reduction of polyQ htt aggregates in cells – imaging, exon1htt(103Q)mCFP cells, high-content imaging, primary screen (AID 483;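 active = visual image review flags a hit and inhibition of aggregation exceeds 20%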;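 also: compound exposure lasted 3 days before fixation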;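 as to nuclei count: percent of the per-plate median nuclei count of sample wells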); conditions: exon1htt(103Q)mCFP cell line, aggregate imaging, at 2 µM; inhibition of aggregation: stronger effect = higher value; nuclei count: measured here: cell count, toxicity
[3] = endothelial E-selectin expression blockers – imaging, HUVEC, immunofluorescence, MLSMR starter and 10KST1 sets, primary screen (AID 487); conditions: HUVEC TNFalpha-induced E-selectin immunofluorescence imaging, at 2 µM; inhibition: stronger effect = higher value; nuclei count: measured here: cell number, toxicity;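 as to inhibition: signal is fraction of cell area covered by stained E-selectin grains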;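 as to nuclei count: 100% = median nuclei count of all wells on the same plate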
[4] = biological target: Voltage-gated potassium channel subunit beta-2 (Rattus norvegicus) (UniProt P62483); experiment: inhibitors of rat Kvbeta2 reductase activity – biochemical, NADPH fluorescence, primary screen (AID 622;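 active = fluorescence slope higher than the sample average by over 3 SD, cut at about -0.22 in these data, passing the limit was not always enough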;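 also: slope of raw intensity against log time taken from 70 to 1610 s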); conditions: recombinant KvBeta, 4-cyanobenzaldehyde reduction, at 10 µM, stronger effect = higher value
Sequence of Voltage-gated potassium channel subunit beta-2 (Rattus norvegicus) (P62483 whole entry, looked up): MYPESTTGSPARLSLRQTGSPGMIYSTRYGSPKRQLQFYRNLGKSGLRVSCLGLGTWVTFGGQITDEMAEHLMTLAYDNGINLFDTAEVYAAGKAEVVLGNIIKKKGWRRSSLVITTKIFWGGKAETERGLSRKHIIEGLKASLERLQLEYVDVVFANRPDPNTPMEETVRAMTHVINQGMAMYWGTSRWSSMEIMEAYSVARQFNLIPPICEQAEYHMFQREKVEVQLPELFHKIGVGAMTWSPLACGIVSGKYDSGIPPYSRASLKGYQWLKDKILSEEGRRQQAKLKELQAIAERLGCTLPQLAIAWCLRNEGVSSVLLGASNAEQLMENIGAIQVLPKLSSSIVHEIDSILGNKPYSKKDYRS

[5] = biological target: Voltage-gated potassium channel subunit beta-2 (Rattus norvegicus) (UniProt P62483); experiment: enhancers of rat Kvbeta2 NADPH turnover – biochemical, NADPH fluorescence, primary screen (AID 623;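 active = NADPH fluorescence slope more negative than the mean of all samples by about 3 SD, 99.7% confidence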;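 also: fluorescence intensity change per second fitted from 20 to 320 s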); conditions: Recombinant KvBeta, NADPH fluorescence decrease slope, 10 min; at 10 µM; stronger effect = lower value
[6] = biological target: Alpha-2C adrenergic receptor (Homo sapiens) (UniProt P18825); experiment: compounds altering alpha2C-coupled GIRK flux – cell-based, HEK293 alpha2C/GIRK1/2, thallium flux, primary screen (AID 624;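 active = fluorescence slope after compound addition differing from the mean of all screened samples at 99.7% confidence, in either direction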;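 also: slope of fluorescence ratio to pre-addition baseline per second over 15 to 24 s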); conditions: thallium flux BTC fluorescence, at 10 µM, actives lie on both sides
Sequence of Alpha-2C adrenergic receptor (Homo sapiens) (P18825 whole entry, looked up): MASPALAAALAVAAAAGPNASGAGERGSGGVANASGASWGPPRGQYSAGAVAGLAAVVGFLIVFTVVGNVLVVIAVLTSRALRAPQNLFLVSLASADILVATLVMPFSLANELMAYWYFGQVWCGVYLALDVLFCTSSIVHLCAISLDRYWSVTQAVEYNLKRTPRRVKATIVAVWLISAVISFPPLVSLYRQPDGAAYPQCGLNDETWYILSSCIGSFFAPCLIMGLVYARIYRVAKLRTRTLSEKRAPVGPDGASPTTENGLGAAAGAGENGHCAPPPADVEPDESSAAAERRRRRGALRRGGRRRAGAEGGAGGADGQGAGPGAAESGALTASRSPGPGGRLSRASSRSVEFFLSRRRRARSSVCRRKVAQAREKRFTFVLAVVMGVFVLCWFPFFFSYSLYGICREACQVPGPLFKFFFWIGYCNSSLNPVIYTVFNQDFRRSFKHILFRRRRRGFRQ

[7] = blockers of RIG-like receptor reporter activation – cell-based, Sendai virus stimulus, luciferase, 10K MLSCN set, TLR/RLR signaling modifier project, primary screen (AID 602276;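 active = inhibition at or above 50% at 10 µM; inactive = inhibition below 50%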;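 also: firefly luciferase from ISG56 promoter only with Renilla not read in this screen; 0% = Sendai virus plus DMSO and 100% = medium plus DMSO without virus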); conditions: HEK293 RL24 IRF3 luciferase reporter, at 10 µM, stronger effect = higher value
[8] = TLR3 IRF3 reporter activation blockers – cell-based, poly I:C stimulus, luciferase, 10K MLSCN set, primary screen (AID 602277;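 active = inhibition of the reporter signal at or above 50%; inactive = inhibition below 50%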); conditions: HEK293-TLR3 RL24 IRF3 luciferase reporter, at 10 µM, stronger effect = higher value

Compound	cell count [1]	inhibition [1]	inhibition of aggregation [2]	nuclei count [2]	inhibition [3]	nuclei count [3]	fluorescence slope [4]	NADPH fluorescence slope [5]	slope [6]	inhibition [7]	inhibition [8]
Cc1nnc(SCc2nc3ccccc3s2)n1-c1ccccc1	394	-1% (inactive)	-14.1% (inactive)	83.9%	-324% (inactive)	153%	-0.317 (inactive)	7.5e-06 (inactive)	0.005 (inactive)	13.8% (inactive)	-17.5% (inactive)
COc1nc(OC)nc(N2CCC(C(=O)NCc3cccs3)CC2)n1	559	-15% (inactive)	-22.8% (inactive)	112%	-1.7% (inactive)	107%	-0.528 (inactive)	-4.4e-05 (inactive)	0.00626 (inactive)	-3.8% (inactive)	-2.92% (inactive)
Cn1c(SCCN2CCCCC2)nnc1-c1ccccc1Br	493	4.4% (inactive)	1.1% (inactive)	70.5%	-13.3% (inactive)	98.3%	-0.509 (inactive)	-3.5e-05 (inactive)	0.00556 (inactive)	13.4% (inactive)	13.7% (inactive)
Cc1cc(OCC(=O)NCCO)cc(C)c1Cl	419	-2.3% (inactive)	11.1% (inactive)	73.3%	28.3% (inactive)	92.3%	-0.428 (inactive)	2.8e-05 (inactive)	0.00371 (inactive)	-0.456% (inactive)	24.5% (inactive)
CC(=O)OC1CSc2nc3ccccc3n2C1 (centres undefined)	393	-9.6% (inactive)	6.2% (inactive)	99.9%	25.1% (inactive)	118%	-0.302 (inactive)	-5.5e-05 (inactive)	0.00459 (inactive)	7.55% (inactive)	13% (inactive)
CCOC(=O)c1[nH]c(C)c(C(=O)NC)c1C	627	-1.3% (inactive)	0.2% (inactive)	105%	-37.7% (inactive)	103%	-0.563 (inactive)	-1.3e-05 (inactive)	0.00529 (inactive)	9.49% (inactive)	27.6% (inactive)
O=C1CC(C2CCCO2)C(=O)N1Cc1ccccc1 (centres undefined)	418	-5.4% (inactive)	19% (inactive)	101%	-1.7% (inactive)	125%	-0.489 (inactive)	-3.7e-05 (inactive)	0.00667 (inactive)	-6.03% (inactive)	10.9% (inactive)
CCOC(=O)c1sc(NC(=O)c2noc3c2CCCC3)c(C(=O)OCC)c1C	688	-2.9% (inactive)	-14.8% (inactive)	120%	-47.9% (inactive)	87.6%	-0.549 (inactive)	1e-05 (inactive)	0.0086 (inactive)	2.17% (inactive)	6.46% (inactive)
c1ccc(-c2ccc(-c3ccccn3)nn2)nc1	231	11.2% (inactive)	-2.4% (inactive)	67.7%	-48.9% (inactive)	121%	-0.419 (inactive)	-1.3e-05 (inactive)	0.00636 (inactive)	7.62% (inactive)	70.6% (active)
CC(=O)N1CCN=C1SCc1ccc(Br)cc1	442	14.5% (inactive)	15.2% (inactive)	95.1%	39.5% (inactive)	98.6%	-0.632 (inactive)	-9.6e-06 (inactive)	0.00733 (inactive)	-0.301% (inactive)	22.3% (inactive)
CC1CCN(C(=O)CN2C(=O)C(C)(C)Oc3ccc(C(=O)NC4CCCC4)cc32)CC1	458	0.3% (inactive)	-4.6% (inactive)	84.4%	-83.6% (inactive)	117%	-0.503 (inactive)	-1.2e-05 (inactive)	0.00666 (inactive)	-6.8% (inactive)	14.6% (inactive)
COc1ccccc1N1CCN(C(=O)c2c(-c3c(Cl)cccc3Cl)noc2C)CC1	652	-11.7% (inactive)	3.7% (inactive)	90.6%	-24.6% (inactive)	110%	-0.377 (inactive)	-2.9e-05 (inactive)	0.00504 (inactive)	18.3% (inactive)	38.3% (inactive)
CCc1cccc2c(=O)c(C(=O)N3CCCCCC3)c[nH]c12	538	-26.5% (inactive)	7.9% (inactive)	87.7%	-31% (inactive)	94.3%	-0.513 (inactive)	-5.1e-05 (inactive)	0.0048 (inactive)	4.31% (inactive)	-4.51% (inactive)
CCOC(=O)C1=C(C)Nc2nc(SCC(=O)OC)nn2C1c1cc(F)cc(F)c1 (centres undefined)	432	-15.7% (inactive)	-6.3% (inactive)	96.1%	1% (inactive)	96%	-0.592 (inactive)	-3.9e-05 (inactive)	0.00688 (inactive)	2.11% (inactive)	8.56% (inactive)
